According to PubChem BioAssay (EPA / NIEHS):
More than one record can exist for a structure, and the calls need not agree. The source made the active and inactive calls. How the source made its calls: active means hit-call score of the fitted dose curve at least 0.9, where 1 is the maximum; inactive means score below 0.9.

Target: Transcriptional activator Myb (Homo sapiens) (UniProt P10242)
Assay: ATG_Myb_CIS: Attagene CIS-FACTORIAL HepG2 Assay for human Myeloblastosis (Myb) Proto-Oncogene Transcription Factor (AID 2282986)
Conditions: HepG2 Attagene CIS-FACTORIAL Myb reporter transcription; actives raise or lower the signal
Procedure: ATG_CIS is a cell-based, multiplexed-readout assay that uses HepG2, a human liver cell line, with measurements taken at 24 hours after chemical dosing in a 24-well plate.ATG_Myb_CIS is one of 52 assay component(s) measured or calculated from the ATG_CIS assay. It is designed to make measurements of mRNA induction, a form of inducible reporter, as detected with fluorescence intensity signals by Reverse transcription polymerase chain reaction (RT-PCR) and Capillary electrophoresis technology.Data from the assay component ATG_Myb_CIS was analyzed into 1 assay endpoint. This assay endpoint, ATG_Myb_CIS, was analyzed with bidirectional fitting relative to DMSO as the negative control and baseline of activity. Using a type of inducible reporter, measures of mRNA for gain or loss-of-signal activity can be used to understand the reporter gene at the transcription factor-level as they relate to the gene MYB. Furthermore, this assay endpoint can be referred to as a primary readout, because this assay has produced multiple assay endpoints where this one serves a reporter gene function. To generalize the intended target to other relatable targets, this assay endpoint is annotated to the dna binding intended target family, where the subfamily is MYB proteins.
Human liver HepG2 cells are transiently transfected with multiple reporter transcription units (MRTUs) in 6-well plates using FuGene 6 reagent (Roche; 3 ml FuGene/1 mg DNA). The MRTU constructs are regulated by a cis-regulating element (promoter). […] A major difference between the CIS and TRANS system is that in CIS activities of endogenous TFs are measured, whereas the TRANS assay evaluates changes in activities of exogenous, chimeric NR-Gal4 proteins. […] At the end of 24 hour incubation, total RNA was isolated using TriZol reagent (Invitrogen). The isolated RNA is then reverse-transcribed using oligo(dT) primer and Mo-MLV reverse transcriptase (Invitrogen) with DNAse I (Ambion) treatment for 30 min. The one-tenth of the produced cDNA was amplified by PCR using Taq DNA polymerase (Invitrogen) and two reporter sequence-specific primers. The PCR products were fluorescently labeled by primer extension with 6-arboxyfluorescein (6-FAM) 5'-labeled reporter sequence-specific primer (2 min at 95 C, 20 s at 68 C and 10 min at 72 C) and these products were digested with 5U of HpaI (New England Biolabs) for 2h at 37 C. The fragments were purified using Qiaquick PCR columns (Qiagen), analyzed on an ABI 3130xL genetic analyzer (Applied Biosystems) with peak positions identified by using a set of X-rhodamine (ROX)-labeled MapMarker1000 molecular weight standards (BioVentures). The raw capillary electrophoresis data was processed using Attagraph software (Attagene).

Transcriptional activator Myb (Homo sapiens), sequence (P10242 whole entry, looked up): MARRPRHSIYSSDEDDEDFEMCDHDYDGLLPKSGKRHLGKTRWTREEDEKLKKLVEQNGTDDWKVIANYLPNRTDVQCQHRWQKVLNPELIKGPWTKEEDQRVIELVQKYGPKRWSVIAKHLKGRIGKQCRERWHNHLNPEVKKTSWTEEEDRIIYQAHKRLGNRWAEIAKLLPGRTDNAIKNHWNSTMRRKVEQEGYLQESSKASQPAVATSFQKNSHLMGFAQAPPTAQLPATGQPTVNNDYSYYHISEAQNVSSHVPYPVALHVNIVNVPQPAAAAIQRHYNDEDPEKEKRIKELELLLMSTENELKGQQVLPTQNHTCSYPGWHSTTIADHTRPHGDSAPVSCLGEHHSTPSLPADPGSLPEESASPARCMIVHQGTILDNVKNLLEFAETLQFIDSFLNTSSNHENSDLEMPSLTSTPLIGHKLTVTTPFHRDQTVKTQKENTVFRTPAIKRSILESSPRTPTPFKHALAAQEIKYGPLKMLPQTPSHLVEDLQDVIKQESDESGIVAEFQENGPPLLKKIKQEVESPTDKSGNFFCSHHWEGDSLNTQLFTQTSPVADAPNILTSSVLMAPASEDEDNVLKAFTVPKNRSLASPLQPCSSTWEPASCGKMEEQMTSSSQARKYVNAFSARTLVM

Q: `O=C(O)c1ccccc1-n1cc(C(=O)O)c(=O)c2cc(Nc3c(F)cc(F)cc3Cl)c(Cl)cc21` was tested. Which outcome did it give?
A: inactive

Q: Which outcome does the source give for `O=C1c2ccccc2C(=O)N1CCc1noc(-c2ccc(CN3CCCCCC3)s2)n1` here?
A: inactive

Q: With `CCCCCCCCCCCCO` as the molecule, how does the outcome read?
A: inactive

Q: `CCOC(=O)O[C@H](C)OC(=O)c1ccc2c(c1)cc(C(=O)NC1CCN(C(C)C)CC1)n2Cc1cc(-c2ccc(Cl)s2)on1` was tested. Which outcome did it give?
A: inactive

Q: For `O=c1ccc2ccccc2o1`, which outcome is on record?
A: inactive

Q: `CC[C@@H]1C[C@H](N(Cc2cc(C(F)(F)F)cc(C(F)(F)F)c2)C(C)=O)c2cc(C(F)(F)F)ccc2N1C(=O)OC(C)C` was tested. Which outcome did it give?
A: inactive

Q: `Cc1ncc(CO)c(CO)c1O` was tested. Which outcome did it give?
A: inactive

Q: For `CC[C@H](NC(=O)c1cc(F)ccc1NS(=O)(=O)c1cccc2cccnc12)c1ccccc1`, which outcome is on record?
A: inactive

Q: `Cc1ccc(C(C)C)cc1` was tested. Which outcome did it give?
A: inactive

Q: `CCN(Cc1cccnc1)C(=O)c1cccc(Cl)c1[C@]1(C)C(=O)N(Cc2ccc(OC)cc2OC)c2ccc(Cl)cc21` was tested. Which outcome did it give?
A: inactive

Q: With `Cc1cc2c(cc1C(F)(F)F)N(C(=O)Nc1ccc(Oc3cccnc3C)nc1)CC2` as the molecule, how does the outcome read?
A: inactive

Q: Which outcome does the source give for `C[C@]12CC[C@@H]3c4ccc(O)cc4CC[C@H]3[C@@H]1CCC2=O` here?
A: inactive

Q: How did the outcome turn out when `Oc1ccccc1` was run?
A: inactive

Q: With `C[C@]12CC[C@@H]3c4ccc(O)cc4CC[C@H]3[C@@H]1CC[C@H]2O` as the molecule, how does the outcome read?
A: inactive

Q: Which outcome does the source give for `CCCCCc1ccc(N)cc1` here?
A: inactive

Q: `OC12N=C(c3ccccc3)SC1Cc1cc(Cl)ccc12` (stereo not given) was tested. Which outcome did it give?
A: inactive

Q: For `CC(C)(O)c1ccc(CNC(=O)c2cccnc2Oc2ccc3nonc3c2)cc1`, which outcome is on record?
A: inactive

Q: How did the outcome turn out when `CN(C)c1ccc(C(=C2C=CC(=[N+](C)C)C=C2)c2ccc(N(C)C)cc2)cc1` was run?
A: inactive

Q: `CC1=CC(=O)/C(=C(/C)O)C(=O)O1` was tested. Which outcome did it give?
A: inactive

Q: How did the outcome turn out when `Clc1cc(Cl)c2c(c1)N=C1CCCCCN1C2` was run?
A: inactive

Q: `O=C(O)c1ccccc1C(=O)OCc1ccccc1` was tested. Which outcome did it give?
A: inactive

Q: For `Cc1cc(F)ccc1-c1cc(N2CC[C@@H](O)[C@H]2CO)ncc1N(C)C(=O)C(C)(C)c1cc(C(F)(F)F)cc(C(F)(F)F)c1`, which outcome is on record?
A: inactive

Q: For `CCCCOC(=O)CC(CC(=O)OCCCC)(OC(C)=O)C(=O)OCCCC`, which outcome is on record?
A: inactive

Q: For `CC(C)(c1cc(Br)c(O)c(Br)c1)c1cc(Br)c(O)c(Br)c1`, which outcome is on record?
A: inactive

Q: `Cc1occc1C(=O)Nc1ccc(C(=O)N2CCC(F)(F)/C(=C\C(=O)N3CCC(N4CCCCC4)CC3)c3ccccc32)cc1` was tested. Which outcome did it give?
A: inactive

Q: `CN1C(=O)CC[C@H]1c1cccnc1` was tested. Which outcome did it give?
A: inactive

Q: `CC(=O)N1CCN(c2ccc(OC[C@H]3CO[C@](Cn4ccnc4)(c4ccc(Cl)cc4Cl)O3)cc2)CC1` was tested. Which outcome did it give?
A: inactive

Q: How did the outcome turn out when `O=C(OCCCCCCOC(=O)c1ccccc1)c1ccccc1` was run?
A: inactive

Q: Which outcome does the source give for `O=C(O)Cc1cc(I)c(Oc2ccc(O)c(I)c2)c(I)c1` here?
A: inactive

Q: With `CCCCCCCCCCCC[N+](C)(C)C` as the molecule, how does the outcome read?
A: inactive

Q: Which outcome does the source give for `O=c1c(-c2ccc(O)cc2)coc2cc(O)cc(O)c12` here?
A: inactive

Q: Which outcome does the source give for `CCCCCCCCCCCO` here?
A: inactive

Q: How did the outcome turn out when `O=C1CCC(C2CCCCC2)CC1` was run?
A: inactive

Q: What about the AC50 of the same molecule?
A: 147 µM (active)

Q: With `COc1ccc2cc(S(=O)(=O)N[C@H](CC(=O)N[C@H](Cc3ccc(CN4[C@H](C)CCC[C@@H]4C)cc3)C(=O)N(C)C(C)C)c3ccc4c(c3)OCO4)ccc2c1` as the molecule, how does the outcome read?
A: inactive

Q: With `CC(C)(C)c1csc(-c2cc3cc(OCc4ccccc4CC(=O)O)ccc3o2)n1` as the molecule, how does the outcome read?
A: inactive

Q: With `Cc1cccc2ccccc12` as the molecule, how does the outcome read?
A: inactive

Q: For `Oc1ccc2ccccc2c1`, which outcome is on record?
A: inactive

Q: How did the outcome turn out when `CCCCCCCCCC(=O)O` was run?
A: inactive

Q: Which outcome does the source give for `O=C=NCCCCCCN=C=O` here?
A: inactive
